# Measured values reported in PubChem BioAssay (NCATS).
# “And” between values parts separate entries of the source, which are not always exact repeats. Equal values may be shown once. Records with an inconclusive call do not appear. A call without a number means that no potency is given here. Some structures have more than one record in an assay (separate samples or runs), and their calls can disagree. The source made the active and inactive calls. Calls come from the whole dose curve; as a rule, active = well fitted curve in the direction sought with a large enough effect; inconclusive = small, poorly fitted or top-dose-only effect, or another doubt; inactive = no such curve, though single readings can be large; an effect the other way counts as inactive or inconclusive.
# Legend:
# MKL-2 = assay: qHTS assay to identify novel small-molecules to repurpose for Merkel cell carcinoma treatment (AID 1296009); conditions: MCC and control cell lines, CellTiter-Glo viability, 72 h; series mostly up to 46 µM; note: nearly all actives have a fitted effect of over 60% in size
# How it was run: (§1)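 Viability readout: ATP luminescence (CellTiter-Glo) after 72 hr drug exposure at 37 degree celsius. Dose-response format was 8 points for NPC and 11 points for MIPE; data normalized to in-plate controls.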
# UISO = assay: as above; conditions: MCC and control cell lines, CellTiter-Glo viability, 72 h; series mostly up to 46 µM
# How it was run: as §1
# WaGa = assay: as above; conditions: MCC and control cell lines, CellTiter-Glo viability, 72 h; series mostly up to 46 µM
# How it was run: as §1
# CAOV3 = assay: Primary qHTS to identify gynecologic anti-cancer compounds using libraries of approved drugs and bioactive compounds (AID 1345084); conditions: Gynecologic cancer cell panel viability, ATPlite luminescence, 48 h; series mostly up to 57.5 µM; note: nearly all actives have a fitted effect of over 55% in size
# How it was run: (§2)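 ATP-based viability (ATPlite), 1,000 cells/well, 16 h pre-incubation, 48 h compound at 37 C, 5% CO2, 15 min RT before read.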
# CASKI = assay: as above; conditions: Gynecologic cancer cell panel viability, ATPlite luminescence, 48 h; series mostly up to 57.5 µM
# How it was run: as §2
# Es-2 = assay: as above; conditions: Gynecologic cancer cell panel viability, ATPlite luminescence, 48 h; series mostly up to 57.5 µM
# How it was run: as §2
# HeLa = assay: as above; conditions: Gynecologic cancer cell panel viability, ATPlite luminescence, 48 h; series mostly up to 57.5 µM
# How it was run: as §2
# Hek293T = assay: as above; conditions: Gynecologic cancer cell panel viability, ATPlite luminescence, 48 h, control line for the selectivity index; series mostly up to 57.5 µM
# How it was run: as §2
# C33A = assay: as above; conditions: Gynecologic cancer cell panel viability, ATPlite luminescence, 48 h; series mostly up to 57.5 µM
# How it was run: as §2
# Potency is the fitted concentration of half-maximal effect.
SMILES,Potency (MKL-2),Potency (UISO),Potency (WaGa),Potency (CAOV3),Potency (CASKI),Potency (Es-2),Potency (HeLa),Potency (Hek293T),Potency (C33A)
CCn1cc(C(=O)O)c(=O)c2cc(F)c(N3CCNCC3)cc21,inactive,inactive,inactive,inactive,inactive,inactive,inactive,inactive,–
Cc1cccc(Nc2ccncc2S(=O)(=O)NC(=O)NC(C)C)c1,inactive,inactive,inactive,inactive,inactive,inactive,inactive,inactive,inactive
O=S(=O)(O)CCS,inactive,inactive,inactive,inactive,inactive,inactive,inactive,inactive,inactive
CS(=O)(=O)c1ccc([C@@H](O)[C@@H](CO)NC(=O)C(Cl)Cl)cc1,inactive,inactive,inactive,inactive,inactive,inactive,inactive,inactive,inactive
CN(CCOc1ccc(CC2SC(=O)NC2=O)cc1)c1ccccn1 (centres undefined),inactive,inactive,inactive,inactive,inactive,inactive,inactive,inactive,inactive
O=C(O)c1cc(=O)[nH]c(=O)[nH]1,inactive,inactive,inactive,inactive,inactive,inactive,inactive,inactive,inactive
CC[C@H](NC(C)C)[C@H](O)c1ccc(O)c2[nH]c(=O)ccc12,inactive,inactive,inactive,inactive,inactive,inactive,inactive,inactive,inactive
CC(C)Cn1cnc2c(N)nc3ccccc3c21,inactive,inactive,inactive and 20.9 µM (active),inactive,inactive,inactive,inactive,inactive,inactive
C[C@@H]1CN(c2c(F)c(N)c3c(=O)c(C(=O)O)cn(C4CC4)c3c2F)C[C@H](C)N1,inactive,inactive,inactive,inactive,inactive,inactive,inactive,inactive,inactive
CCCN[C@H]1CCc2nc(N)sc2C1,inactive,inactive,inactive,inactive,inactive,inactive,inactive,inactive,inactive
C[C@@H](CN1CC(=O)NC(=O)C1)N1CC(=O)NC(=O)C1,inactive,inactive,inactive and 3.72 µM (active),inactive,inactive,inactive,–,inactive,inactive
COc1ccc2cc3[n+](cc2c1OC)CCc1cc2c(cc1-3)OCO2,841 nM (active) and 1.48 µM (active),9.44 µM (active) and 14.8 µM (active),2.09 µM (active),–,2.24 µM (active),15.8 µM (active),–,–,8.91 µM (active)
CC(C)C[C@H](NC(=O)[C@H](CCc1ccccc1)NC(=O)CN1CCOCC1)C(=O)N[C@@H](Cc1ccccc1)C(=O)N[C@@H](CC(C)C)C(=O)[C@@]1(C)CO1,1.1 nM (active) and 14.8 nM (active),18.8 nM (active) and 59 nM (active),4.7 nM (active) and 29.6 nM (active),–,0.316 µM (active),0.316 µM (active),0.794 µM (active),0.251 µM (active),0.316 µM (active)
CN1CCCC(n2nc(Cc3ccc(Cl)cc3)c3ccccc3c2=O)CC1 (centres undefined),15 µM (active) and 418 nM (active),13.2 µM (active),0.296 µM (active),inactive,inactive,–,inactive,inactive,inactive
COc1cc(NCc2ccc3nc(N)nc(N)c3c2C)cc(OC)c1OC,18.7 µM (active),–,2.96 µM (active) and 94.4 nM (active),inactive,–,–,–,0.1 µM (active),–
CNCC[C@H](Oc1cccc2ccccc12)c1cccs1,16.8 µM (active) and 18.7 µM (active),16.6 µM (active),inactive,–,–,–,inactive,–,–
COC(=O)Nc1nc2ccc(S(=O)c3ccccc3)cc2[nH]1 (centres undefined),–,–,–,inactive,–,3.55 µM (active),2.82 µM (active),–,–
COc1cc([C@@H]2c3cc4c(cc3[C@H](O)[C@H]3COC(=O)[C@H]23)OCO4)cc(OC)c1OC,0.0132 µM (active),–,47.3 nM (active) and inactive,inactive,–,–,0.1 µM (active),–,–
CC(C)(C)C(=O)OCOP(=O)(COCCn1cnc2c(N)ncnc21)OCOC(=O)C(C)(C)C,–,–,–,12.6 µM (active),inactive,7.08 µM (active),–,–,–
Nc1[nH]c(=O)ncc1F,–,–,–,inactive,inactive,inactive,inactive,inactive,inactive
CN1CCN(c2c(F)cc3c(=O)c(C(=O)O)cn(CCF)c3c2F)CC1,–,–,–,inactive,inactive,inactive,inactive,inactive,inactive
Cc1nnc(NS(=O)(=O)c2ccc(N)cc2)s1,–,–,–,inactive,inactive,inactive,inactive,inactive,inactive
Cc1c(-c2ccc(O)cc2)n(Cc2ccc(OCCN3CCCCCC3)cc2)c2ccc(O)cc12,–,–,–,–,–,–,–,inactive,–
NC(N)=NC(N)=NCCc1ccccc1,–,–,–,inactive,–,–,inactive,inactive,–
CO[C@@]12[C@H](COC(N)=O)C3=C(C(=O)C(C)=C(N)C3=O)N1C[C@@H]1N[C@@H]12,–,–,–,3.55 µM (active),8.91 µM (active),4.47 µM (active),–,–,inactive
COc1cc2ncnc(Nc3cccc(Cl)c3)c2cc1OC,inactive,–,–,–,inactive,inactive,inactive,inactive,inactive
